Rows were chosen to be rich in hits. Some 9.2% of all compounds tested hit in one or more screens of this group.
ELG1 genotoxic: induces genotoxicity in HEK293T cells with luciferase-tagged ELG1 | 1.3% of 330,000 active | Potency, µM (top dose mostly 46 µM), inactives show at the top dose activity change, positive = activation, actives largely listed as activators | HEK293T ELG1-luciferase reporter, luminescence, 16 h; also: % of control where 0% means no effect; nearly all actives have a fitted effect of over 60% in size
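Genotoxicity was scored as increased ELG1-luciferase reporter signal, measured by ONE-Glo luminescence (30 min, room temperature). Compound or vehicle exposure of the HEK293T reporter cells lasted 16 hr at 37°C.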
ELG1 repair inh: ELG1-dependent DNA repair inhibition; HEK293T ELG1-luciferase reporter, luminescence, 16 h; DNA damage induced by 5-fluorouridine; Potency, µM (titrated, usually from 46.1 µM), inactives show at the highest dose activity change, negative = inhibition, usual class: inhibitors; 2.3% of 330,000 active; also: % is scaled to controls: 0 for no effect and ±100 for the full control effect; nearly all actives have a fitted effect of over 55% in size
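Overnight (16 hr) co-exposure of 2,000 cells/well to 5-fluorouridine and compound at 37 °C preceded detection. Luciferase was quantified via ONE-Glo luminescence; loss of signal denotes inhibition.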
FLuc counter: firefly luciferase modulation, counter-screen for miR-21 project. purified FLuc, Km substrates, luminescence inhibition. Potency, µM (series often up to 57.5 µM), without a hit: at the top dose activity change, negative = inhibition, actives largely listed as inhibitors. 6.9% of 360,000 active. AID 588342;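 also: plate controls were vehicle for no effect and reference inhibitor for full effect; nearly all actives have a fitted effect of over 55% in size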
Target sequence (P08659 whole entry, looked up): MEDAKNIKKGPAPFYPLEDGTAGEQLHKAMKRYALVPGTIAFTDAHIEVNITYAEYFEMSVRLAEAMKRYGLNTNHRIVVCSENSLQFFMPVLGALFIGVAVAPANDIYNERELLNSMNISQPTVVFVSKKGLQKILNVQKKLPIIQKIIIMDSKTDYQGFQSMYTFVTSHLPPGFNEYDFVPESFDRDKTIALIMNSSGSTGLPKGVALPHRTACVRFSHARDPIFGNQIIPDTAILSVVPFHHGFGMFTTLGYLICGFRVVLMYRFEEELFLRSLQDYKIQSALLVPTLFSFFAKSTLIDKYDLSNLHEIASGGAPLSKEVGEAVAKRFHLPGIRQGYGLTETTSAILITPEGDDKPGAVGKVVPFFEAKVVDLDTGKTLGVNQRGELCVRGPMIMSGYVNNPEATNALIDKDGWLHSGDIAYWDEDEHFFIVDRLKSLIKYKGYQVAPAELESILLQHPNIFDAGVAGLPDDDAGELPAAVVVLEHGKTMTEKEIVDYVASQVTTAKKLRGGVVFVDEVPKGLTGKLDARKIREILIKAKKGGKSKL
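Purified P. pyralis luciferase, 10 nM final, with Km-level 10 uM D-luciferin and 10 uM ATP in 50 mM Tris acetate pH 7.5, 10 mM Mg acetate, 0.01% Tween-20, 0.05% BSA; 6-point qHTS titration about 60 µM downward; luminescence read.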
NPC1 promoter act: activators of NPC1 promoter; Potency, µM (highest dose often 9.22 µM), for the others: at the highest dose activation, actives largely listed as activators; 2.4% of 320,000 active; Huh7 NPC1 promoter luciferase reporter, 24 h; also: % of control where 0% means no effect; nearly all actives have a fitted effect of over 60% in size
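Luminescence read-out of NPC1 promoter-driven luciferase in stably transfected Huh7 cells; compounds delivered in DMSO and left 24 h at 37C, 5% CO2, qHTS titration format.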
Rab9 prom act: activates the Rab9 promoter; Huh7 Rab9 promoter-luciferase reporter, luminescence, 24 h; Potency, µM (series often up to 9.22 µM), without a hit: at the highest dose activation, negative = inhibition, hits mostly activators; 2.8% of 320,000 active; AID 485297; also: % of control where 0% means no effect; nearly all actives have a fitted effect of over 60% in size
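Huh7 cells stably carrying a Rab9 promoter-luciferase reporter, 1500 cells per well in OP-MEM I with 10% FBS, treated with compound 24 hours at 37C. Luciferase activity read by luminescence after 10 minutes with Amplite reagent.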
SMN2 splice up: SMN2 splice variant enhancement | AID 1458 | HEK293 SMN2-luciferase splicing reporter, luminescence, 30-36 h | Potency, µM (titrated, usually from 46.1 µM), without a hit: at the top dose activity change, positive = activation, usual class: activators | 2.8% of 210,000 active; also: % of control where 0% means no effect; nearly all actives have a fitted effect of over 55% in size
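HEK293 cells carry an SMN2 […]–luciferase reporter in which exon 7 inclusion puts luciferase in frame. Cells were plated 10-12 h before compound addition, then incubated 30-36 h at 37C. ONE-Glo luminescence was read; sodium butyrate at 4.5 mM final served as control.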
* hit, by the source's call; [ ] = remark or other dose. Calls follow the shape of the dose curve; as a rule, active = well fitted curve in the direction sought with a large enough effect; inconclusive = small, poorly fitted or top-dose-only effect, or another doubt; inactive = no such curve, though single readings can be large; an effect the other way counts as inactive or inconclusive. Potency is read from the fitted curve at half-maximal effect.

What do the screens show for `CN(C)c1ccc(NC(=O)N2CCOCC2)cc1`?
ELG1 genotoxic: 15.4%; ELG1 repair inh: inconclusive; FLuc counter: 23.9µM*; NPC1 promoter act: 6.9%; Rab9 prom act: 9.3%; SMN2 splice up: inconclusive

What do the screens show for `Cc1ccc(-c2nc(CS(=O)CC(=O)NC(C)CCc3ccccc3)c(C)o2)cc1` (configuration not stated)?
ELG1 genotoxic: 0.2%; ELG1 repair inh: -23.8%; FLuc counter: -4.8%; NPC1 promoter act: -2.5%; Rab9 prom act: -1.2%

Results for Cc1ccnc(NC(=S)NC(=O)/C=C/c2ccco2)c1 ?
ELG1 genotoxic: 9.2µM*; ELG1 repair inh: inconclusive; FLuc counter: 7.57µM*; NPC1 promoter act: inconclusive; Rab9 prom act: inconclusive; SMN2 splice up: inconclusive

What do the screens show for `CCOC(=O)c1sc(=NC(=O)c2cccc(C)c2)n(C)c1C`?
ELG1 genotoxic: inconclusive; ELG1 repair inh: inconclusive; FLuc counter: inconclusive; NPC1 promoter act: inconclusive; Rab9 prom act: 2µM*; SMN2 splice up: 10µM*

How did CC1CCC/C(=C\Nc2ccc(O)cc2)C1=O (configuration not stated) do in these assays?
ELG1 genotoxic: 18.4µM*; ELG1 repair inh: inconclusive; FLuc counter: 21.3µM*; NPC1 promoter act: 2.3%; Rab9 prom act: inconclusive; SMN2 splice up: -10.5%

Results for COc1ccc(/C=C/CN2CCC(n3nccc3NC(=O)C3CC3)CC2)cc1 ?
ELG1 genotoxic: 0.8%; ELG1 repair inh: inconclusive; FLuc counter: 4.0%; NPC1 promoter act: 0.4%; Rab9 prom act: 6.3%

What do the screens show for `Cc1ccc(CSc2nc3ccncc3n2CC(=O)Nc2cc(C)cc(C)c2)cc1`?
ELG1 genotoxic: inconclusive; ELG1 repair inh: inconclusive; FLuc counter: 1.51µM*; NPC1 promoter act: 28.4%; Rab9 prom act: inconclusive; SMN2 splice up: inconclusive

Results for O=C(N/N=C/c1cn(-c2ccccc2)nc1-c1cc2ccccc2o1)c1ccccc1Br ?
ELG1 genotoxic: inconclusive; ELG1 repair inh: inconclusive; FLuc counter: 15.1µM*; NPC1 promoter act: 3.16µM*; Rab9 prom act: inconclusive; SMN2 splice up: 4.47µM*

Results for C/C(CC(=O)Nc1cc(C)ccn1)=N\NC(=O)COc1cccc(C)c1 ?
ELG1 genotoxic: 10.1%; ELG1 repair inh: inconclusive; FLuc counter: 13.5µM*; NPC1 promoter act: -5.8%; Rab9 prom act: -5.0%; SMN2 splice up: 2.1%

Results for CCc1ccc(OCC(=O)N/N=C\c2ccco2)c([N+](=O)[O-])c1 ?
ELG1 genotoxic: 10.9%; ELG1 repair inh: inconclusive; FLuc counter: 10.7µM*; NPC1 promoter act: 11.1%; Rab9 prom act: 6.0%; SMN2 splice up: 3.4%

Results for O=C(N/N=C/c1ccc2c(c1)OCO2)c1ccc2c(c1)OCO2 ?
ELG1 genotoxic: -3.7%; ELG1 repair inh: inconclusive; FLuc counter: inconclusive; NPC1 promoter act: 2.24µM*; Rab9 prom act: 2.51µM*

What do the screens show for `COc1cc(-c2noc(-c3ccccc3C(=O)NCc3ccco3)n2)cc(OC)c1OC`?
ELG1 genotoxic: -19.8%; ELG1 repair inh: 4.61µM*; FLuc counter: -2.2%; NPC1 promoter act: 0.2%; Rab9 prom act: -4.6%; SMN2 splice up: 29.9%

Results for Cc1cc(NC(=O)Nc2ccc(Cl)c(Cl)c2)n(-c2ccccc2)n1 ?
ELG1 genotoxic: -4.9%; ELG1 repair inh: 0.0%; FLuc counter: -17.1%; NPC1 promoter act: -2.3%; Rab9 prom act: 16.4%

How did COc1ccc(-c2cccc(NC(=O)c3ccco3)c2)nn1 do in these assays?
ELG1 genotoxic: -13.7%; ELG1 repair inh: inconclusive; FLuc counter: -17.6%; NPC1 promoter act: 2.7%; Rab9 prom act: 1.6%

Results for Cc1ccc(C(=O)COC(=O)c2ccccc2NC(=O)c2ccccc2)cc1[N+](=O)[O-] ?
ELG1 genotoxic: -7.4%; ELG1 repair inh: inconclusive; FLuc counter: -7.5%; NPC1 promoter act: 5.3%; Rab9 prom act: 1.1%; SMN2 splice up: 7.8%

Results for O=c1[nH]c(=O)n(Cc2ccccc2)c2nc(-c3ccc(Oc4ccc(F)cc4)c([N+](=O)[O-])c3)n(CCO)c12 ?
ELG1 genotoxic: 6.3%; ELG1 repair inh: inconclusive; FLuc counter: -0.3%; NPC1 promoter act: -3.9%; Rab9 prom act: -2.6%; SMN2 splice up: 16.4%

How did O=c1oc2ccccc2c(N2CCN(c3ccc(F)cc3)CC2)c1CN1CCCC1 do in these assays?
FLuc counter: -0.3%; SMN2 splice up: -5.5%

Results for CCNC(=S)N1CCCC(c2nc3ccc(C)cc3[nH]2)C1 (configuration not stated) ?
ELG1 genotoxic: 9.8%; ELG1 repair inh: 10.0%; FLuc counter: -5.4%; NPC1 promoter act: -4.6%; Rab9 prom act: -8.4%
